# The panel holds about 79,000 compounds, 15% with a hit somewhere; the sample as a whole holds those more often. Active and inactive are the calls of the source. No stated cut-off is given here; in the data, active means growth inhibition above about 70%; inactive means the rest.
# Assay: NCI Yeast Anticancer Drug Screen. Data for the cln2 rad14 strain (AID 165);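 further: 0% = growth equal to vehicle treated cultures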
# Settings: S. cerevisiae cln2 rad14 strain, hits give high values; at 50.0 µM unless noted
# Experimental: Growth inhibition of yeast strains with defined genetic alterations is measured as a screen for potential anti-cancer activity. Selected strains with alterations in DNA damage repair or cell cycle control were exposed to compounds and growth inhibition was measured relative to vehicle treated controls. The strain used in this assay is cln2 rad14
row,Compound,growth inhibition
1,COC(=O)C1=CO[C@@H](OC2OC(CO)C(O)C(O)C2O)[C@H]2[C@@H]1C=C[C@@]21C=C([C@H](C)OC(=O)/C=C/c2ccc(OC3OC(CO)C(O)C(O)C3O)cc2)C(=O)O1 (stereo not given in full),-6.15% (inactive)
2,O=C(NCN1CCOCC1)NC(=O)NCN1CCOCC1,-3.9% (inactive)
3,Cc1ccc(Cl)cc1NC(=O)c1ccccc1,-28.9% (inactive)
4,CC1(C)CSCC(C)(C)C(=N/N)/C1=N\N,4.35% (inactive)
5,O=S1(=O)OCCOS(=O)(=O)C1Cc1nc2ccccc2[nH]1,56.9% (inactive)
6,CCO/C(C)=N\OC(=O)C(F)(F)F,-15.6% (inactive)
7,COc1cc(C(=O)N2CCOC23CCN(Cc2ccccc2)CC3)cc(OC)c1OC,13.2% (inactive)
8,Cc1c2n(c(=O)[nH]c1=O)C1OC(CO)C(O2)C1N=[N+]=[N-] (stereo not given),-7.55% (inactive)
9,CC(O)C(O)CC(/C=N/NC(=O)c1ccccc1)=N/NC(=O)c1ccccc1 (stereo not given),-7.55% (inactive)
10,CN(C=O)c1c(F)cc(N=Nc2ccccc2)cc1F,-16.1% (inactive)
11,O=C(c1ccccc1)C(C(Nc1ccccc1)c1ccccc1)N1CCOCC1 (stereo not given),-47.3% (inactive)
12,Cc1cc(C(=O)c2ccccc2)on1,-36.1% (inactive)
13,OCCCCCSc1ccccc1,1.95% (inactive)
14,CC(=O)Nc1nnn(C)n1,-39.5% (inactive)
15,NC(N)=N/N=C(\c1ccc(C(F)(F)F)cc1)c1ccc(Cl)c(Cl)c1,99.2% (active)
16,O=S(=O)(O)c1cc(O)c(S(=O)(=O)O)cc1O,-3.6% (inactive)
17,CCCCCCCCCCCCCCCCCCc1ccc(O)cc1O,12.6% (inactive)
18,C/C=C/C(=O)Nc1cccc(OC(=O)NC(C)(C)C)c1,-2% (inactive)
19,CCS(=O)(=O)c1ccc(NC(=O)OC2CCC3(C)C(=CCC4C3CCC3(C)C(C(C)CCCC(C)C)CCC43)C2)cc1 (stereo not given),20.4% (inactive)
20,Cc1cccc(C(=O)OCC2CCCO2)c1 (stereo not given),-22.6% (inactive)

row,Compound,growth inhibition
1,CC(C)(C)NCCS,2.95% (inactive)
2,COc1ccc(/C=C/c2ccc(OC)cc2)cc1,-13.4% (inactive)
3,Cc1ccc(-c2c(C#N)c(O)n(NS(=O)(=O)c3ccccc3)c(=O)c2C#N)cc1,0.8% (inactive)
4,Nc1ccc2c(C(F)(F)F)cc(=O)oc2c1,-29.6% (inactive)
5,Cc1ccc(C)c(NC(=O)Nc2ccccc2)c1,-25.1% (inactive)
6,O=C(O)CNC(=S)SCC(=O)O,-32.4% (inactive)
7,CCN(CC)CCOC(=O)Cc1cccc2c(=O)cc(-c3ccccc3)oc12,-3.9% (inactive)
8,COc1ccc2oc(=N)c(C(=O)Nc3ccccc3)cc2c1,4.9% (inactive)
9,COc1ccc(-c2sc(C)nc2O)cc1,-20.8% (inactive)
10,COC(=O)[C@@H]1Cc2cc(O)c(O)cc2C2(CCN(C)CC2)O1,-12.2% (inactive)
11,CCOC(=O)c1ccc(N(CCO)CCO)cc1,-94.2% (inactive)
12,NC(CCO)P(=O)(O)O (stereo not given),-55.7% (inactive)
13,Clc1nc2n(c1/C=C/c1cccs1)CCS2,13.9% (inactive)
14,O=C(Nc1ccccc1)c1cc(S(=O)(=O)Nc2n[nH]c(=O)[nH]2)c(SSc2cc(Cl)c(C(=O)Nc3ccccc3)cc2S(=O)(=O)Nc2n[nH]c(=O)[nH]2)cc1Cl,-6.35% (inactive)
15,O=C(NCCCl)NC1CCCCCC1,-9.35% (inactive)
16,NC(COC(=O)NCCCl)C(=O)O (stereo not given),-11.5% (inactive)
17,COc1ccc(-n2c(CCC(=O)O)nc3c2C(=O)c2ccccc2C3=O)cc1,49% (inactive)
18,OCCc1ccc2ccccc2n1,6.2% (inactive)
19,CC1(C)OCC2OC3(c4nc(C#N)c(N)o4)OC(C)(C)OC3C2O1 (stereo not given),-1.7% (inactive)
20,CCCCCCCCOC(=O)NC1c2ccccc2Oc2c(C)cccc21 (stereo not given),-30.1% (inactive)
